From PubChem BioAssay AID1332 (Southern Research Institute, 2008) come the findings set out here.

Converted amounts (≈) assume the structure as drawn. Hit rate of the full screen: of about 1,100 compounds, about 170 (15%) were called active. How the calls were made is not given here. Only a sample is shown.

This test can be described thus: Mycobacterium tuberculosis H37Rv growth inhibition, confirmatory dose response, cytotoxicity (AID 1332).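 On CC50: Vero cells exposed to compounds for 72 hours.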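 On IC50: bacteria incubated 7 days before adding Alamar blue readout reagent.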 Conditions: M. tuberculosis H37Rv growth inhibition; CC50: measured here: Vero cell cytotoxicity; IC50: measured here: IC50 H37Rv replicates.
Consider `Cc1cc2c(cc1S(N)(=O)=O)S(=O)(=O)CCC2`, for which the IC50 was above 20 µg/mL and the molecule was classed as inactive.

Consider `CN1CCC(=C2c3ccccc3CC(=O)c3sccc32)CC1`, for which the IC50 is above 20 µg/mL and the result was inactive.

Regarding `Cc1onc(-c2c(F)cccc2Cl)c1C(=O)N[C@@H]1C(=O)N2C(C(=O)O)C(C)(C)S[C@H]12` (stereo partly specified), the IC50 was above 20 µg/mL and the molecule was called inactive.

Take `CN(C)CCOC(c1ccccc1)c1ccccc1`: the IC50 was above 20 µg/mL and the molecule was called inactive.

As for `CCC(=O)OCC(=O)[C@@]1(OC(=O)CC)[C@@H](C)C[C@H]2[C@@H]3CCC4=CC(=O)C=C[C@]4(C)[C@@]3(Cl)[C@@H](O)C[C@@]21C`, the IC50 is above 20 µg/mL and the outcome was inactive.

For the molecule `CN(C)C/C=C(\c1ccc(Br)cc1)c1cccnc1`, the IC50 is above 20 µg/mL and the result was inactive.

`CC(C)(C)NCC(O)COc1ccccc1C1CCCC1` (stereo unspecified): the IC50 was above 20 µg/mL and the outcome was inactive.

Take `CC(=O)N[C@@H](CC(=O)O)C(=O)O`: the IC50 is above 20 µg/mL and the call was inactive.

For the molecule `CCCCC1(COC(=O)CCC(=O)O)C(=O)N(c2ccccc2)N(c2ccccc2)C1=O`, the IC50 was above 20 µg/mL and the result was inactive.

For the molecule `CN1CCC(=C2c3ccccc3CCc3sccc32)CC1`, the CC50 was above 6 µg/mL, the IC50 is above 20 µg/mL and the call was inactive.

As to `C[N+]1(C)C[C@@H](O)C[C@H]1C(=O)[O-]`, the IC50 was above 20 µg/mL and the molecule was called inactive.

As for `O=C1C(=O)c2ccccc2C(O)=C1C1CCC(c2ccc(Cl)cc2)CC1` (stereo unspecified), the CC50 was above 6 µg/mL, the IC50 came out at 10.1 µg/mL (≈ 27.6 µM) and the result was active.

In the case of `COc1cc(N)c(Cl)cc1C(=O)NC1CCN(Cc2ccccc2)CC1`, the IC50 is above 20 µg/mL and the outcome was inactive.

For the molecule `CCc1cccc(CC)c1NC(=O)CN(CC(=O)O)CC(=O)O`, the IC50 is above 20 µg/mL and the molecule was called inactive.

For the molecule `CCOc1ccc(Cc2nccc3cc(OCC)c(OCC)cc23)cc1OCC`, the CC50 was above 6 µg/mL, the IC50 was above 20 µg/mL and the molecule was classed as inactive.

Take `CC(C)(C)NC[C@H](O)COc1cccc2c1CCCC2=O`: the IC50 was above 20 µg/mL and the molecule was classed as inactive.

On to `CCCCc1cc2ccccc2c(OCCN(C)C)n1`, for which the IC50 came to 13.5 µg/mL (≈ 49.5 µM) and the result was active.

As for `COc1ccc2cc1Oc1ccc(cc1)C[C@H]1c3cc(c(OC)cc3CCN1C)Oc1c(OC)c(OC)cc3c1[C@H](C2)N(C)CC3`, the CC50 was above 6 µg/mL, the IC50 is above 20 µg/mL and the molecule was called inactive.

As for `COc1ccc2cc3[n+](cc2c1OC)CCc1cc2c(cc1-3)OCO2`, the concentration for half-maximal inhibition (IC50) is above 20 µg/mL and the result was inactive.

In the case of `COC1=CC(=O)C[C@@H](C)[C@]12Oc1c(Cl)c(OC)cc(OC)c1C2=O`, the CC50 was above 6 µg/mL, the IC50 is above 20 µg/mL and the molecule was called inactive.

As for `C=C(C)[C@@H]1C2C(=O)O[C@H]1[C@H]1OC(=O)[C@@]34OC3C[C@]2(O)[C@@]14C` (stereo partly specified), the IC50 is above 20 µg/mL and the molecule was called inactive.

As to `CO[C@H]1C[C@H](O[C@H]2[C@H](C)[C@@H](O[C@@H]3O[C@H](C)C[C@H](N(C)C)[C@H]3O)[C@@H](C)C[C@@]3(CO3)C(=O)[C@H](C)[C@@H](O)[C@@H](C)[C@@H](C)OC(=O)[C@@H]2C)O[C@@H](C)[C@@H]1O`, the IC50 was above 20 µg/mL and the call was inactive.

`C/C=C(\C)C(=O)O[C@H]1[C@H](OC(C)=O)[C@@]2(CO)C(CC1(C)C)C1=CC[C@@H]3[C@@]4(C)CC[C@H](O[C@@H]5O[C@H](C(=O)O)[C@@H](O[C@@H]6O[C@H](CO)[C@@H](O)[C@H](O)[C@H]6O)[C@H](O)[C@H]5O[C@@H]5O[C@H](CO)[C@@H](O)[C@H](O)[C@H]5O)[C@](C)(CO)C4CC[C@@]3(C)[C@]1(C)C[C@H]2O` (stereo partly specified): the IC50 is above 20 µg/mL and the call was inactive.

In the case of `C=C[C@]12CN(C)[C@@H]3[C@H]4COC(CC41)[C@]1(C(=O)Nc4ccccc41)[C@@H]32`, the IC50 is above 20 µg/mL and the call was inactive.

As to `Fc1ccc([C@@H]2CCNC[C@H]2COc2ccc3c(c2)OCO3)cc1`, the CC50 was 4.88 µg/mL (≈ 14.8 µM), the 50% inhibitory concentration (IC50) was determined as 13.1 µg/mL (≈ 39.7 µM) and the call was active.

Consider `Cn1nnnc1SCC1=C(C(=O)O)N2C(=O)[C@@H](NC(=O)[C@H](O)c3ccccc3)[C@H]2SC1`, for which the concentration for half-maximal inhibition (IC50) was above 20 µg/mL and the outcome was inactive.

With `CCC(c1ccc(O)cc1)C(CC)c1ccc(O)cc1` (stereo unspecified), the IC50 is above 20 µg/mL and the molecule was classed as inactive.

Consider `COc1ccc2c(c1)N(C[C@H](C)CN(C)C)c1ccccc1S2`, for which the CC50 is above 6 µg/mL, the IC50 was above 20 µg/mL and the molecule was called inactive.

For the molecule `CC(C)n1c(/C=C/[C@H](O)C[C@H](O)CC(=O)O)c(-c2ccc(F)cc2)c2ccccc21`, the CC50 came to 0.354 µg/mL (≈ 0.86 µM), the half-inhibitory concentration (IC50) was above 20 µg/mL and the molecule was classed as inactive.

For the molecule `CCN1C[C@]2(COC)CC[C@H](OC)[C@@]34C1[C@]1(OCO[C@@]15C[C@H](OC)[C@H]1C[C@@H]3[C@@H]5[C@H]1OC)[C@@H](O)[C@H]24`, the IC50 was above 20 µg/mL and the molecule was classed as inactive.

As to `NC(=O)N/N=C/c1ccc([N+](=O)[O-])o1`, the CC50 is above 6 µg/mL, the IC50 came out at 11.5 µg/mL (≈ 58 µM) and the molecule was called active.

Consider `O=C(O)c1cccnc1`, for which the IC50 was above 20 µg/mL and the result was inactive.

On to `CCCc1ncc(C[n+]2ccccc2C)c(N)n1`, for which the IC50 is above 20 µg/mL and the molecule was called inactive.

As for `CC[C@H]1CN2CCc3cc(OC)c(OC)cc3[C@@H]2C[C@@H]1C[C@H]1NCCc2cc(O)c(OC)cc21`, the CC50 is below 0.023 µg/mL, the IC50 was above 20 µg/mL and the outcome was inactive.

Take `CCOC(=O)[C@H](CCc1ccccc1)N[C@@H](C)C(=O)N1CCC[C@H]1C(=O)O`: the IC50 is above 20 µg/mL and the molecule was called inactive.

Consider `CCN(CC)CCNC(=O)c1cc(Cl)c(N)cc1OC`, for which the concentration for half-maximal inhibition (IC50) was above 20 µg/mL and the result was inactive.

As to `Clc1ccc(Cn2c(CN3CCCC3)nc3ccccc32)cc1`, the IC50 turned out to be 3.58 µg/mL (≈ 11 µM) and the outcome was active.

With `C#C[C@]1(OC(C)=O)CC[C@H]2[C@@H]3CCC4=C[C@@H](OC(C)=O)CC[C@@H]4[C@H]3CC[C@@]21C`, the IC50 was above 20 µg/mL and the outcome was inactive.
